# PubChem BioAssay (NCI)
# The panel holds about 83,000 compounds, 20% with a hit somewhere; the sample as a whole holds those more often.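 Cell lines were cultured in 96-well plates, exposed to a single compound concentration, and assessed for percent growth 48 hours later.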 Values without a mark were called inactive. Calls of active or inactive are those of the source. Rule for the calls: active = growth percent below 10; inactive = the rest.
# Tested on: MDA-MB-468 breast
# Assay: NCI-60 one-dose screen, 48 h (100 = growth as untreated, 0 = no growth, -100 = all killed)
# Conditions: 10 µM unless noted
row,SMILES,growth
1,Cc1ccc(C2CC(c3cccc(Nc4ccncc4)c3)=NN2c2cc(Cl)cc(Cl)c2)cc1 (centres undefined),-30% (active)
2,NCc1c(O)ccc2ccccc12,93.9%
3,COc1cccc(CNc2nnc(C)c(C)n2)c1O,91.7%
4,COc1cc(Cn2c(SCCC(=O)Nc3ccc(F)cc3)nc3ccccc3c2=O)cc(OC)c1OC,88.1%
5,COc1ccc(-c2cc(-c3cc(OC)ccc3OC)nc(SCC(C)=O)c2C#N)cc1,56.2%
6,CC[C@@](C)(NC(=O)[C@H](C)NC(=O)CCNC(=O)C(C)(C)NC(=O)[C@H](C)NC(=O)[C@@H]1CCCN1C(=O)[C@@](C)(CC)NC(=O)[C@H](Cc1ccccc1)NC(=O)C1CCCN1C(=O)C(C)(C)NC(=O)C1CCCN1C(=O)C(C)(C)NC(C)=O)C(=O)NCCC(=O)N[C@@H](CC(C)C)C(=O)NC(C)(C)C(=O)NCCC(=O)N[C@@H](CC(C)C)C(=O)NC(C)(C)C(=O)NC(C)(C)C(=O)N[C@@H](CC(C)C)C(=O)NCCC(=O)NCO (some centres undefined),-91.9% (active)
7,CCCCC(C#N)C(N)=O (centres undefined),119%
8,C[C@@H]1COCCN1c1cc(C2([S@](C)(=N)=O)CC2)nc(-c2ccnc3[nH]ccc23)n1,28.3%
9,CC(=O)Nc1ccc(S(=O)(=O)n2ccc(-c3ccc4c(c3)CCC(C)(C)O4)n2)cc1,24.9%
10,O=C(/C=C/c1cn(-c2ccccc2)nc1-c1ccc([N+](=O)[O-])cc1)c1ccc(Cl)cc1,39.5%
11,CC1=NC2=CC=CC3=NC(C(Cl)(Cl)Cl)=NC(=N1)N23,90.2%
12,Cn1cc(-c2ccc3ncc(-c4ccc(CC(=O)Nc5cc(C(C)(C)C)no5)cc4)nc3c2)cn1,48.9%
13,O=C(CN1C(=O)NC2NC(=O)NC21)N/N=C/c1ccc(Cl)cc1Cl (centres undefined),99.9%
14,Cc1nc(-c2ccccc2)sc1CC#N,104%
